Where “and” joins values, the source holds several entries; their conditions need not be identical. Identical values can stand only once. In all, about 5,500 compounds went through this assay and about 2,000 (36%) were called active. About 18% were inconclusive and are not listed. Rule as the data show it: active = normalized growth mostly below about 0.91 (no sharp cut-off); inconclusive = no clear call, values can overlap the other calls; inactive = mostly above about 0.92. This is one part of the list.
Test: chemical genetic growth profiling, strain panel (AID 1159580);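 also: tested at 20 µM; growth read once vehicle control cultures reached saturation at 30 °C; 1 = growth at the plate median or of vehicle wells; lower values mean less growth of the strain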
Settings: S. cerevisiae deletion strains, growth OD

Measured: normalized growth

C/C=C1\[C@H]2C=C(C)C[C@]1(N)c1ccc(=O)[nH]c1C2
inactive: locus YAL013W, strain DEP1, hits give low values 1.01 | locus YAL021C, strain ccr4, hits give low values 1 | locus YAL026C, strain drs2, hits give low values 1.03 | locus YAL030W, strain snc1, hits give low values 1.02 | locus YBL061C, strain skt5, hits give low values 1.01 | locus YBR009C, strain hhf1, hits give low values 1.03 | locus YBR021W, strain FUR4, hits give low values 1.01 | locus YBR023C, strain chs3, hits give low values 1.02 | locus YBR171W, strain sec66, hits give low values 1.03 | locus YBR229C, strain ROT2, hits give low values 1.01 | locus YBR231C, strain swc5, hits give low values 1.02 | locus YBR279W, strain paf1, hits give low values 1.02 | locus YCL011C, strain gbp2, hits give low values 1.02 | locus YCL016C, strain dcc1, hits give low values 1.01 | locus YCL029C, strain bik1, hits give low values 1.02 | locus YCL061C, strain MRC1, hits give low values 1.02 | locus YCL069W, strain vba3, hits give low values 1.02 | locus YCR088W, strain abp1, hits give low values 1.02 | locus YDL005C, strain med2, hits give low values 1.04 | locus YDL035C, strain GPR1, hits give low values 1.01 | locus YDL040C, strain nat1, hits give low values 1.01 | locus YDL074C, strain BRE1, hits give low values 1.01 | locus YDL101C, strain DUN1, hits give low values 1.01 | locus YDL134C, strain PPH21, hits give low values 1.01 | locus YDL185W, strain tfp1, hits give low values 1.02 | locus YDL192W, strain arf1, hits give low values 1.02 | locus YDR001C, strain nth1, hits give low values 1.01 | locus YDR069C, strain doa4, hits give low values 1.03 | locus YDR101C, strain arx1, hits give low values 1 | locus YDR137W, strain rgp1, hits give low values 1.01 | locus YDR150W, strain NUM1, hits give low values 1.02 | locus YDR159W, strain sac3, hits give low values 1.03 | locus YDR162C, strain NBP2, hits give low values 1.02 | locus YDR195W, strain ref2 0.989 | locus YDR297W, strain sur2, hits give low values 1.01 | locus YDR318W, strain mcm21, hits give low values 1.02 | locus YDR334W, strain swr1, hits give low values 1.03 | locus YDR335W, strain msn5, hits give low values 1.02 | locus YDR388W, hits give low values 1.01 | locus YDR392W, strain spt3, hits give low values 0.966 | locus YDR502C, strain sam2, hits give low values 1.01 | locus YEL003W, strain gim4, hits give low values 1.03 | locus YEL037C, strain rad23, hits give low values 1.02 | locus YEL061C, strain CIN8 (second series), hits give low values 1.03 | locus YEL061C, strain CIN8, hits give low values 1.01 | locus YER015W, strain faa2, hits give low values 1.02 | locus YER016W, strain bim1, hits give low values 1.03 | locus YER110C, hits give low values 1.01 | locus YER111C, strain swi4, hits give low values 1.03 | locus YER155C, strain BEM2 (second series), hits give low values 1.04 | locus YER155C, strain BEM2, hits give low values 1 | locus YER167W, strain BCK2, hits give low values 1.02 | locus YFR010W, strain ubp6, hits give low values 1.03 | locus YGL078C, strain dbp3, hits give low values 1.01 | locus YGL086W, strain mad1, hits give low values 1.01 | locus YGL167C, strain pmr1, hits give low values 1.02 | locus YGL173C, strain kem1, hits give low values 1.04 | locus YGL227W, strain vid30, hits give low values 1.03 | locus YGL240W, strain doc1, hits give low values 1.04 | locus YGL248W, strain PDE1, hits give low values 1.01 | locus YGL253W, strain hxk2, hits give low values 1.02 | locus YGR078C, strain PAC10, hits give low values 1.01 | locus YGR135W, strain pre9, hits give low values 1 | locus YGR229C, strain SMI1, hits give low values 1.01 | locus YGR252W, strain gcn5, hits give low values 1.01 | locus YHR013C, strain ard1, hits give low values 1.02 | locus YHR027C, strain rpn1, hits give low values 1.03 | locus YHR030C, strain SLT2, hits give low values 1 and 1.02 | locus YHR079C, strain IRE1 (second series), hits give low values 1.01 | locus YHR079C, strain IRE1, hits give low values 1.01 | locus YHR094C, strain hxt1, hits give low values 1.01 | locus YHR129C, strain ARP1, hits give low values 1 | locus YHR142W, strain chs7, hits give low values 0.992 | locus YHR200W, strain rpn10, hits give low values 1.02 | locus YIL066C, strain RNR3, hits give low values 1.02 | locus YIL073C, strain SPO22, hits give low values 1.08 | locus YIL125W, strain kgd1, hits give low values 1.02 | locus YIR030C, strain dcg1, hits give low values 1.01 | locus YJL092W, strain hpr5, hits give low values 1.03 | locus YJL095W, strain BCK1 (second series), hits give low values 1.01 | locus YJL095W, strain BCK1, hits give low values 0.989 and 0.995 | locus YJL115W, strain asf1, hits give low values 1.02 | locus YJL129C, strain trk1, hits give low values 1.02 | locus YJL134W, strain LCB3, hits give low values 1.01 | locus YJL154C, strain vps35, hits give low values 1.02 | locus YJL164C, strain tpk1, hits give low values 1.01 | locus YJL166W, strain qcr8, hits give low values 1.02 | locus YJL168C, strain set2, hits give low values 1.01 | locus YJL187C, strain SWE1 (second series), hits give low values 1 | locus YJL187C, strain SWE1, hits give low values 1.02 | locus YJR043C, strain POL32, hits give low values 1.01 | locus YJR066W, strain TOR1, hits give low values 0.96
